The record followed here is PubChem BioAssay (EPA / NIEHS).

Values joined by “and” are separate entries in the source; they are usually repeats but may differ in a detail not shown here. Equal entries are not always repeated. More than one record can exist for a structure, and the calls need not agree. Active and inactive are the calls of the source. The calls were made as follows: active = hit-call score of the fitted dose curve at least 0.9, where 1 is the maximum; inactive = score below 0.9.

Read-out in assay [1]: C-C motif chemokine 2 (Homo sapiens) (UniProt P13500)
Description: BSK_KF3CT_MCP1: BioMAP Diversity Plus: KF3CT Assay for Monocyte Chemoattractant Protein 1 (MCP1/CCL2) Biomarker Activity (AID 2283073). The conditions noted are these: primary human keratinocytes with fibroblasts; actives raise or lower the signal. In short, it runs like this: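 Human keratinocyte plus foreskin fibroblast primary co-culture exposed to chemical for 24 h. MCP-1 levels measured by ELISA. Bidirectional curve fitting relative to DMSO negative control as baseline.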

Read-out in assay [2]: Matrix Metallopeptidase 9 (MMP9), MMP9 (gene 4318)
Nature of the assay: BSK_KF3CT_MMP9: BioMAP Diversity Plus: KF3CT Assay for Matrix Metallopeptidase 9 (MMP9) Biomarker Activity (AID 2283074).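 As to AC50: MMP9 protein level quantified by ELISA in the co-culture.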 The conditions noted are these: primary human keratinocytes with fibroblasts; actives raise or lower the signal. In outline:
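MMP-9 quantified by ELISA after 24 h chemical treatment of primary human skin keratinocyte/fibroblast co-cultures; gain or loss fitted against DMSO, with parallel SRB staining (0.1% SRB, 560 nm) for overt cytotoxicity.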

Read-out in assay [3]: urokinase plasminogen activator (uPA), PLAU (gene 5328)
Nature of the assay: BSK_KF3CT_uPA: BioMAP Diversity Plus: KF3CT Assay for urokinase plasminogen activator (uPA) Biomarker Activity (AID 2283075). The conditions noted are these: primary human keratinocytes with fibroblasts; actives raise or lower the signal. In short, it runs like this:
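ELISA read-out of uPA 24 h after dosing human skin keratinocytes co-cultured with foreskin fibroblasts. Signal change fitted both ways relative to DMSO; sulforhodamine B on parallel cultures marks overt cytotoxicity.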

Read-out in assay [4]: CD40, CD40 (gene 958)
Description: BSK_LPS_CD40: BioMAP Diversity Plus: LPS Assay for CD40 Biomarker Activity (AID 2283076). The conditions noted are these: primary human HUVEC with PBMC; actives raise or lower the signal. In short, it runs like this: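 Primary human umbilical vein endothelial cells co-cultured with peripheral blood mononuclear cells, LPS-stimulated, were dosed with chemical and read 24 h later. CD40 levels were measured by ELISA and fitted bidirectionally against DMSO as negative control and baseline.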

Read-out in assay [5]: E-selectin (Homo sapiens) (UniProt P16581)
Nature of the assay: BSK_LPS_Eselectin: BioMAP Diversity Plus: LPS Assay for Eselectin Biomarker Activity (AID 2283077). The conditions noted are these: primary human HUVEC with PBMC; actives raise or lower the signal. In outline: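 Human umbilical vein endothelial cells co-cultured with peripheral blood mononuclear cells under LPS stimulation; E-selectin measured by ELISA 24 h after chemical dosing. Activity fitted bidirectionally against DMSO as negative control and baseline.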

Read-out in assay [6]: Interleukin-8 (IL8), CXCL8 (gene 3576)
Description: BSK_LPS_IL8: BioMAP Diversity Plus: LPS Assay for Interleukin-8 (IL8) Biomarker Activity (AID 2283078). Conditions: primary human HUVEC with PBMC; actives raise or lower the signal. In short, it runs like this: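 Human umbilical vein endothelial cells co-cultured with PBMC were stimulated with LPS; IL-8 levels were measured by ELISA 24 h after chemical dosing. Activity was fitted bidirectionally against DMSO as negative control and baseline.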

Read-out in assay [7]: Interleukin-1 alpha (IL1a), IL1A (gene 3552)
Nature of the assay: BSK_LPS_IL1a: BioMAP Diversity Plus: LPS Assay for Interleukin-1 alpha (IL1a) Biomarker Activity (AID 2283080). Conditions: primary human HUVEC with PBMC; actives raise or lower the signal. In outline:
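Human umbilical vein endothelial cells co-cultured with peripheral blood mononuclear cells were LPS-stimulated and exposed to test chemicals for 24 h. IL-1 alpha was quantified by ELISA, with bidirectional curve fitting against DMSO as the negative control and baseline.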

Read-out in assay [8]: Monocyte Chemoattractant Protein-1 (MCP1), CCL2 (gene 6347)
Description: BSK_LPS_MCP1: BioMAP Diversity Plus: LPS Assay for Monocyte Chemoattractant Protein-1 (MCP1) Biomarker Activity (AID 2283081).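 As to AC50: secreted MCP-1 protein quantified by ELISA in culture supernatant.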 Conditions: primary human HUVEC with PBMC; actives raise or lower the signal. In outline:
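HUVEC plus PBMC co-culture (human primary cells, LPS system) exposed to test chemical for 24 h; MCP-1 measured by ELISA. Bidirectional curve fitting against DMSO baseline; parallel SRB total-protein staining flags overt cytotoxicity.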

A short description of assay [9]: BSK_LPS_PGE2: BioMAP Diversity Plus: LPS Assay for Prostaglandin E2 (PGE2) Biomarker Activity (AID 2283082).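 As to AC50: secreted prostaglandin E2 measured by ELISA in LPS-stimulated co-culture.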 Conditions: primary human HUVEC with PBMC; actives raise or lower the signal. In short, it runs like this:
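ELISA read-out of PGE2 from human umbilical vein endothelial cells co-cultured with peripheral blood mononuclear cells under LPS, 24 h post-dose. Gain or loss of signal scored relative to DMSO baseline.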

Read-out in assay [10]: Macrophage colony-stimulating factor (MCSF), CSF1 (gene 1435)
Nature of the assay: BSK_LPS_MCSF: BioMAP Diversity Plus: LPS Assay for Macrophage colony-stimulating factor (MCSF) Biomarker Activity (AID 2283083). Conditions: primary human HUVEC with PBMC; actives raise or lower the signal. In outline:
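Human umbilical vein endothelial cells co-cultured with peripheral blood mononuclear cells were exposed to compound for 24 h. M-CSF levels were measured by ELISA, and bidirectional curve fitting used DMSO as the negative control and baseline.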

Read-out in assay [11]: Tissue Factor, F3 (gene 2152)
Nature of the assay: BSK_LPS_TissueFactor: BioMAP Diversity Plus: LPS Assay for Tissue Factor Biomarker Activity (AID 2283084). Conditions: primary human HUVEC with PBMC; actives raise or lower the signal. In outline:
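Human umbilical vein endothelial cells co-cultured with peripheral blood mononuclear cells were dosed and stimulated with LPS. Cell-surface CD142 was quantified by ELISA at 24 h. Activity was fitted bidirectionally against DMSO baseline.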

Read-out in assay [12]: Vascular cell adhesion molecule 1 (VCAM1), VCAM1 (gene 7412)
Nature of the assay: BSK_LPS_VCAM1: BioMAP Diversity Plus: LPS Assay for Vascular cell adhesion molecule 1 (VCAM1) Biomarker Activity (AID 2283086). Conditions: primary human HUVEC with PBMC; actives raise or lower the signal. In short, it runs like this: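 ELISA read-out of VCAM-1 at 24 h post-dosing in an LPS-driven HUVEC/PBMC primary human co-culture; gain or loss of signal fitted bidirectionally against DMSO baseline. Cytotoxicity tracked in parallel cultures by SRB total-protein staining.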

Read-out in another assay: CD38, CD38 (gene 952)
Nature of the assay: BSK_SAg_CD38: BioMAP Diversity Plus: SAg Assay for CD38 Biomarker Activity (AID 2283087). The conditions noted are these: primary human HUVEC with PBMC; actives raise or lower the signal. In short, it runs like this:
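Measures CD38 on a human endothelial/PBMC co-culture driven by SEB and TSST-1, 24 h after compound exposure, using ELISA with fluorescence detection; DMSO defines baseline for bidirectional curve fitting.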

Read-out in assay [13]: CD40, CD40 (gene 958)
Nature of the assay: BSK_SAg_CD40: BioMAP Diversity Plus: SAg Assay for CD40 Biomarker Activity (AID 2283088). The conditions noted are these: primary human HUVEC with PBMC; actives raise or lower the signal. In outline:
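Human umbilical vein endothelial cells co-cultured with PBMC; CD40 levels measured by ELISA with fluorescence read-out 24 h after chemical dosing. Gain or loss of signal fitted bidirectionally against DMSO baseline.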

Read-out in the next assay: CD69, CD69 (gene 969)
Description: BSK_SAg_CD69: BioMAP Diversity Plus: SAg Assay for CD69 Biomarker Activity (AID 2283089). The conditions noted are these: primary human HUVEC with PBMC; actives raise or lower the signal. In short, it runs like this:
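Primary human vascular co-culture (umbilical vein endothelium with peripheral blood mononuclear cells) exposed to test chemical for 24 h. CD69 levels quantified by fluorescence ELISA; DMSO served as negative control for bidirectional fitting.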

Read-out in assay [14]: Monocyte Chemoattractant Protein-1 (MCP1), CCL2 (gene 6347)
Nature of the assay: BSK_SAg_MCP1: BioMAP Diversity Plus: SAg Assay for Monocyte Chemoattractant Protein-1 (MCP1) Biomarker Activity (AID 2283090). The conditions noted are these: primary human HUVEC with PBMC; actives raise or lower the signal. In outline: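 Values derive from bidirectional fitting of ELISA-measured MCP1 against DMSO controls. Readings were taken 24 h after dosing human vascular endothelial cells co-cultured with peripheral blood mononuclear cells under superantigen stimulation.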

Read-out in assay [15]: E-selectin (Homo sapiens) (UniProt P16581)
Nature of the assay: BSK_SAg_Eselectin: BioMAP Diversity Plus: SAg Assay for Eselectin Biomarker Activity (AID 2283091). Conditions: primary human HUVEC with PBMC; actives raise or lower the signal. In short, it runs like this: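 HUVEC co-cultured with PBMC, compound dosed then read at 24 h; E-selectin measured by ELISA. Activity fitted bidirectionally against DMSO as negative control and baseline.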

Read-out in assay [16]: Monokine induced gamma interferon (MIG), CXCL9 (gene 4283)
Description: BSK_SAg_MIG: BioMAP Diversity Plus: SAg Assay for Monokine induced gamma interferon (MIG) Biomarker Activity (AID 2283092). Conditions: primary human HUVEC with PBMC; actives raise or lower the signal. In outline:
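Endothelial cells and PBMC were co-cultured, exposed to test chemicals, and sampled 24 h later. MIG was measured by ELISA, and responses were fitted in both directions relative to DMSO.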

Read-out in assay [17]: Tumor necrosis factor (Homo sapiens) (UniProt P01375)
Nature of the assay: BSK_LPS_TNFa: BioMAP Diversity Plus: LPS Assay for Tumour Necrosis Factor alpha (TNFa) Biomarker Activity (AID 2283085). Conditions: primary human HUVEC with PBMC; actives raise or lower the signal. In outline:
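HUVEC/PBMC co-culture, LPS-stimulated; 24 h post-dose; TNFa by ELISA; gain or loss of signal fitted bidirectionally vs DMSO baseline.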

Chain of E-selectin (Homo sapiens) (P16581 whole entry, looked up): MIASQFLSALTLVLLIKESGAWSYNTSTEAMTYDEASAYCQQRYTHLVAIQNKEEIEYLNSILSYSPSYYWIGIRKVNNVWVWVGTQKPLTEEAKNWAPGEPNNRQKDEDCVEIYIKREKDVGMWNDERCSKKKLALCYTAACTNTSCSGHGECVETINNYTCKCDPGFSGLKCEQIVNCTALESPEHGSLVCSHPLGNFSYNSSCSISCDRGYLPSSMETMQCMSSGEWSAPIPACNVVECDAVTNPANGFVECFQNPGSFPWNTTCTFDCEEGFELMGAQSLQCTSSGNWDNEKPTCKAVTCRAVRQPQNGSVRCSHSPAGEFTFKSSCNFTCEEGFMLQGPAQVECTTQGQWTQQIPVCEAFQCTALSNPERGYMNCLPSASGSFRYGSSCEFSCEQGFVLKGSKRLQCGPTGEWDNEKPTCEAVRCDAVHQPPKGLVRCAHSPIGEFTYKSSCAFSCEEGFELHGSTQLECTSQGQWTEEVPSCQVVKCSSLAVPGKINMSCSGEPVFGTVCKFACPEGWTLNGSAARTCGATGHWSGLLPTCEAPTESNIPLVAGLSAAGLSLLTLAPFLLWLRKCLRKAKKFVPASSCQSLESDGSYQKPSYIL
Chain of Tumor necrosis factor (Homo sapiens) (P01375 whole entry, looked up): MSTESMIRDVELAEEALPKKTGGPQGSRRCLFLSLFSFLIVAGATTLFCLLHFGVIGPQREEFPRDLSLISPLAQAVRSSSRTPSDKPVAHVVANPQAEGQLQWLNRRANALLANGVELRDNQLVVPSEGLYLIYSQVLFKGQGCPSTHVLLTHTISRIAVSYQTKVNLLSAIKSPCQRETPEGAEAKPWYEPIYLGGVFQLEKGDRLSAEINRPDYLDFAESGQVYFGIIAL

By AC50 is commonly meant the concentration giving half of the maximal activity seen. With `C#C[C@]1(O)CC[C@H]2[C@@H]3CCC4=CC(=O)CC[C@@H]4[C@H]3CC[C@@]21C`, the outcome was “inactive” in assay [1]; “inactive” in assay [2]; “inactive” in [3]; “inactive” in the assay with CD40, CD40 (gene 958) [4]; “inactive” in [7]; “inactive” in [11]. Moreover, the outcome with CD69, CD69 (gene 969) is “inactive”; in assay [15], “inactive”; in assay [16], “inactive”. Moreover, the AC50 in assay [5] was 6.29 µM (active); in [6] it was 4.87 µM (active); in assay [8], 8.06 µM (active); in [9] it was 20 µM (active); in [10], 6.38 µM (active); in [12], 8.21 µM (active). The AC50 is 7.1 µM (active) with CD38, CD38 (gene 952); 5.45 µM (active) with CD40, CD40 (gene 958) [13]; 5.76 µM (active) in [14].
Take `FC(F)(I)C(F)(F)C(F)(F)C(F)(F)C(F)(F)C(F)(F)I`: the AC50 in assay [1] is 6.01 µM (active) [middle of 5 runs]; in [2], 8.17 µM (active) [middle of 5 runs]; in assay [3] it was 11.7 µM (active) [middle of 5 runs]; in assay [7] it was 18 µM (active) [middle of 5 runs]; in assay [8], 36.5 µM (active) [middle of 5 runs]; in assay [9] it was 7.63 µM (active) and 7.34 µM (active) and 7.24 µM (active). The AC50 in [16] is 54.9 µM (active) [middle of 5 runs]. Besides, the result in [9] was inactive.
Turning to `CC(C)(C)c1cc(C(C)(C)C)c(O)c(C(C)(C)C)c1`, the outcome was “inactive” in assay [1]; “inactive” in [3]; “inactive” in the assay with CD40, CD40 (gene 958) [4]; “inactive” in [5]; “inactive” in [6]; “inactive” in [7]. In addition, the outcome in assay [8] was “inactive”; in [9], “inactive”; in assay [10] it was “inactive”; in assay [17], “inactive”; in [12] it was “inactive”; in the assay with CD38, CD38 (gene 952) it was “inactive”. Also, the outcome with CD40, CD40 (gene 958) [13] was “inactive”; with CD69, CD69 (gene 969), “inactive”; in assay [14] it was “inactive”; in assay [15] it was “inactive”; in assay [16], “inactive”. The AC50 in [2] was 36.2 µM (active); in assay [11], 20 µM (active).
